According to PubChem BioAssay (NCI):
Compounds without any hit were thinned out: in the full panel of roughly 83,000, 20% have a hit.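 Interpretation: 100, growth as untreated; towards 0, rising growth inhibition; 0, no net growth; 0 to -100, cell death. Compounds scoring below 10 were considered active.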 Activity calls are given as the source filed them.

Key:
Experiment in all cases: NCI-60 one-dose screen, 48 h (100 = growth as untreated, 0 = no growth, -100 = all killed)
Conditions in all cases: 10 µM unless noted
[1] = tested on: HCT-15 colon
[2] = tested on: HT29 colon
[3] = tested on: SNB-75 CNS
[4] = tested on: SNB-19 CNS
[5] = tested on: U251 CNS
[6] = tested on: PC-3 prostate
[7] = tested on: SK-MEL-5 melanoma
[8] = tested on: UACC-62 melanoma
[9] = tested on: LOX IMVI melanoma
[10] = tested on: SK-MEL-28 melanoma
[11] = tested on: EKVX NSCLC
[12] = tested on: SN12C renal
[13] = tested on: UO-31 renal
[14] = tested on: TK-10 renal
[15] = tested on: ACHN renal
[16] = tested on: CAKI-1 renal
[17] = tested on: A498 renal
[18] = tested on: CCRF-CEM leukemia
[19] = tested on: MOLT-4 leukemia
[20] = tested on: SK-MEL-2 melanoma

Measured: growth

Cc1ccccc1Nc1n[nH]c(Cc2ccccc2)n1
inactive: [1] 108% | [2] 79.1% | [3] 93.9% | [4] 97.6% | [5] 94.3% | [6] 86.5% | [7] 93.9% | [8] 98.4% | [9] 95.5% | [10] 113% | [11] 103% | [12] 104% | [13] 86% | [14] 90% | [15] 106% | [16] 101% | [17] 102% | [18] 97.8% | [19] 70.2%

CCN(CC)Cc1cc(Nc2ccnc3ccc(OC)cc23)ccc1O
inactive: [1] 32.4% | [3] 101% | [4] 74.4% | [6] 39.8% | [7] 50.4% | [8] 87.7% | [10] 105% | [20] 26.5% | [11] 67.1% | [12] 56.6% | [14] 49.6% | [15] 35.1% | [16] 45.4% | [17] 45.6% | [18] 55.5% | [19] 29.7%
active: [2] -24.3% | [9] 4.78% | [13] 2.04%

O=C1NN(C(=O)c2ccccc2)C(c2ccc(Cl)c(Cl)c2)=C/C1=C\c1ccccc1[N+](=O)[O-]
active: [1] -28.1% [6.75 µM] | [2] 4.99% [6.75 µM] | [6] 9.01% [6.75 µM] | [7] -65.4% [6.75 µM] | [8] -69% [6.75 µM] | [9] -45.5% [6.75 µM] | [13] -3.12% [6.75 µM] | [17] -10.9% [6.75 µM]
inactive: [3] 25.1% [6.75 µM] | [4] 24.3% [6.75 µM] | [10] 27.8% [6.75 µM] | [20] 10.9% [6.75 µM] | [11] 32% [6.75 µM] | [12] 30.7% [6.75 µM] | [14] 42.1% [6.75 µM] | [15] 24% [6.75 µM] | [16] 24.1% [6.75 µM] | [18] 17.4% [6.75 µM]

Fc1ccc(-c2cnc3nonc3n2)c(F)c1
inactive: [1] 78.3% | [2] 113% | [3] 96.4% | [4] 92.5% | [5] 111% | [6] 73.3% | [7] 96.2% | [8] 87.6% | [9] 93.1% | [10] 101% | [11] 108% | [12] 107% | [13] 89.1% | [14] 121% | [15] 95.2% | [16] 96.3% | [17] 80.9% | [18] 46.1% | [19] 77.6%

COc1cc(OC)cc(-c2ccc(-c3ccc(C(=N)N)s3)s2)c1
active: [1] -77.4% | [2] -87.4% | [3] -91.5% | [4] -82.9% | [5] -90.1% | [6] -83.9% | [7] -97.4% | [8] -90.5% | [9] -71.6% | [10] -85.3% | [12] -69.5% | [13] -85.8% | [14] -88.7% | [15] -76% | [16] -86.4% | [17] -80.9% | [19] -71.2%

Oc1c(C(Nc2ccccc2Br)c2ccccc2)ccc2cccnc12 (stereo unspecified)
active: [7] 2.41% | [8] -26.3% | [19] 4.89%
inactive: [1] 26.5% | [2] 24% | [3] 60.4% | [4] 31.7% | [6] 48.6% | [9] 10.5% | [10] 39.2% | [20] 12.1% | [11] 23.4% | [12] 24.7% | [13] 16.8% | [14] 30.3% | [15] 13.5% | [16] 13.2% | [17] 47.7% | [18] 17.3%

O=C(Nc1ccc(Br)cc1)c1ccc(Cl)c(Cl)c1
inactive: [1] 32.3% | [2] 40.1% | [3] 38.6% | [4] 35% | [5] 32.4% | [7] 49.4% | [8] 43.6% | [9] 33.3% | [10] 73% | [11] 24% | [12] 60.7% | [13] 59.1% | [15] 18.1% | [17] 65.7% | [19] 23.3%
active: [6] -22% | [16] 8.9% | [18] 1.53%

COc1ccc(-c2cc(-c3cc4ccccc4oc3=O)n(-c3ccccc3)n2)cc1
inactive: [1] 103% | [2] 83.8% | [3] 77% | [4] 82% | [5] 31.4% | [6] 76.1% | [7] 94.5% | [8] 80.3% | [9] 59.8% | [10] 106% | [11] 67.5% | [12] 67% | [14] 141% | [15] 73.2% | [16] 97.1% | [17] 91.3% | [18] 94.5%

CN1C2CCC1/C(=C\c1ccc(F)cc1)C(=O)/C2=C/c1ccc(F)cc1
active: [19] 9.91%
inactive: [1] 38.7% | [2] 15.5% | [3] 59.6% | [4] 55.7% | [6] 34.5% | [7] 40.1% | [8] 26.4% | [9] 28.2% | [10] 73% | [20] 50% | [11] 60.4% | [12] 37.8% | [13] 49.7% | [14] 73.1% | [15] 55.5% | [16] 54.8% | [17] 73.3% | [18] 16.5%

O=C1CCCN1C(O)CCN(Cc1ccccc1)Cc1ccc(Cl)cc1 (stereo unspecified)
inactive: [1] 125% | [2] 98.4% | [3] 101% | [4] 104% | [5] 102% | [6] 95.1% | [7] 106% | [8] 102% | [9] 97.2% | [10] 115% | [11] 101% | [12] 101% | [13] 84.9% | [14] 109% | [15] 108% | [16] 97.3% | [17] 109% | [18] 91.7% | [19] 89.9%

CCOC(=O)C1C(=O)C=C(c2cc(OC)c(OC)c(OC)c2)CC1c1sc(N(C)Cc2ccccc2)nc1Cl (stereo unspecified)
inactive: [1] 92.1% | [2] 90.7% | [3] 79.6% | [4] 77.5% | [6] 64% | [7] 72.7% | [8] 64.7% | [9] 94% | [10] 115% | [20] 71.9% | [11] 63.3% | [12] 80.6% | [13] 53% | [14] 87.4% | [15] 86.8% | [16] 46.8% | [17] 86.1% | [18] 82% | [19] 58.7%

CN(C)c1nc(-c2ccco2)n2nc(-c3ccc(Cl)cc3)cc2n1
inactive: [1] 92.7% | [2] 58.6% | [3] 20.9% | [4] 77.9% | [5] 59.5% | [6] 64.7% | [7] 81.2% | [8] 87% | [9] 50.5% | [10] 94.8% | [11] 84.2% | [12] 86.6% | [13] 20.7% | [14] 23.1% | [15] 28.5% | [16] 74.1% | [17] 75.8% | [18] 86.7% | [19] 86.8%

COc1ccc2nc3ccccc3c(NCc3ccc(Cl)cc3)c2c1
inactive: [3] 57.6% | [4] 26.4% | [6] 19.5% | [7] 11.7% | [8] 64.7% | [11] 33.8% | [12] 22.1% | [14] 52.9% | [15] 17.1% | [16] 21.4%
active: [1] 5.04% | [2] -2.29% | [5] 2.55% | [9] -86.3% | [10] 7.07% | [13] 1.86% | [17] 8.58% | [18] 8.43% | [19] -8.25%

CCNCCCn1c2c(c3ccc(Cl)cc3c1=O)C(=O)c1cc(OC)cnc1-2
inactive: [3] 19.4% | [4] 28.8% | [6] 40% | [7] 18.3% | [8] 14.4% | [10] 70.5% | [11] 53.4% | [12] 27.6% | [13] 10.3% | [14] 39.9% | [16] 39.9%
active: [1] -58.2% | [2] -76.3% | [5] -93.8% | [9] -71.1% | [15] 8.64% | [18] -37.3% | [19] -34%

Clc1ccccc1CNc1c2ccccc2nc2ccccc12
inactive: [1] 13.6% | [3] 43.1% | [4] 25.8% | [6] 17.1% | [7] 41.8% | [8] 41% | [10] 50.5% | [11] 25.9% | [12] 27.8% | [13] 17.5% | [15] 12.2% | [16] 25.2% | [18] 10.7%
active: [2] 5.54% | [9] 4.83% | [17] -5.85% | [19] 5.14%
